Results: PubChem BioAssay AID1159580 (chemical genetic matrix, 2015)
Several values for one entry are separate records, joined by “and”; a condition that tells them apart may be missing. Identical values can stand only once. About 2,000 (36%) of roughly 5,500 compounds were called active. About 18% were inconclusive and are not listed. Rule as the data show it: active = normalized growth mostly below about 0.91 (no sharp cut-off); inconclusive = no clear call, values can overlap the other calls; inactive = mostly above about 0.92. The list shows a part of the results.

Assay: chemical genetic growth profiling, strain panel (AID 1159580);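 also: tested at 20 µM; growth read once vehicle control cultures reached saturation at 30 °C; 1 = growth at the plate median or of vehicle wells; lower values mean less growth of the strain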
Settings: S. cerevisiae deletion strains, growth OD

Measured: normalized growth

CCOC(=O)CCCCCCCCCCCCC1C=CCC1 (centres undefined)
active: locus YAL013W, strain DEP1, stronger effect = lower value 0.054 | locus YBR021W, strain FUR4, stronger effect = lower value 0.0914 | locus YBR229C, strain ROT2, stronger effect = lower value 0.0494 | locus YCL029C, strain bik1, stronger effect = lower value 0.067 | locus YDL035C, strain GPR1, stronger effect = lower value 0.0527 | locus YDL074C, strain BRE1, stronger effect = lower value 0.0833 | locus YDL101C, strain DUN1, stronger effect = lower value 0.0581 | locus YDL134C, strain PPH21, stronger effect = lower value 0.0502 | locus YDL185W, strain tfp1, stronger effect = lower value 0.499 | locus YDL192W, strain arf1, stronger effect = lower value 0.0606 | locus YDR101C, strain arx1, stronger effect = lower value 0.0619 | locus YDR162C, strain NBP2, stronger effect = lower value 0.0522 | locus YDR318W, strain mcm21, stronger effect = lower value 0.0614 | locus YDR388W, stronger effect = lower value 0.0583 | locus YDR392W, strain spt3, stronger effect = lower value 0.497 | locus YDR502C, strain sam2, stronger effect = lower value 0.0641 | locus YEL061C, strain CIN8, stronger effect = lower value 0.054 | locus YER110C, stronger effect = lower value 0.0827 | locus YER155C, strain BEM2 (second series), stronger effect = lower value 0.594 | locus YER155C, strain BEM2, stronger effect = lower value 0.0734 | locus YER167W, strain BCK2, stronger effect = lower value 0.0529 | locus YGL078C, strain dbp3, stronger effect = lower value 0.688 | locus YGL086W, strain mad1, stronger effect = lower value 0.0537 | locus YGL248W, strain PDE1, stronger effect = lower value 0.0488 | locus YGR078C, strain PAC10, stronger effect = lower value 0.053 | locus YGR135W, strain pre9, stronger effect = lower value 0.06 | locus YGR252W, strain gcn5, stronger effect = lower value 0.11 | locus YHR013C, strain ard1, stronger effect = lower value 0.815 | locus YHR079C, strain IRE1 (second series), stronger effect = lower value 0.0604 | locus YHR094C, strain hxt1, stronger effect = lower value 0.0651 | locus YHR129C, strain ARP1, stronger effect = lower value 0.0559 | locus YHR200W, strain rpn10, stronger effect = lower value 0.0588 | locus YIL066C, strain RNR3, stronger effect = lower value 0.0493 | locus YIL073C, strain SPO22, stronger effect = lower value 0.148 | locus YIL125W, strain kgd1, stronger effect = lower value 0.773 | locus YIR030C, strain dcg1, stronger effect = lower value 0.0637 | locus YJL134W, strain LCB3, stronger effect = lower value 0.0504 | locus YJL168C, strain set2, stronger effect = lower value 0.0586 | locus YJL187C, strain SWE1 (second series), stronger effect = lower value 0.0498 | locus YJR043C, strain POL32, stronger effect = lower value 0.0731
0.0494 (active) and 0.992 (inactive): locus YHR030C, strain SLT2, stronger effect = lower value
0.0599 (active) and 0.989 (inactive): locus YJL095W, strain BCK1, stronger effect = lower value
inactive: locus YAL021C, strain ccr4, stronger effect = lower value 1.01 | locus YAL026C, strain drs2, stronger effect = lower value 1 | locus YAL030W, strain snc1, stronger effect = lower value 0.982 | locus YBL061C, strain skt5, stronger effect = lower value 0.977 | locus YBR009C, strain hhf1, stronger effect = lower value 0.922 | locus YBR023C, strain chs3, stronger effect = lower value 0.979 | locus YBR171W, strain sec66, stronger effect = lower value 0.973 | locus YBR231C, strain swc5, stronger effect = lower value 0.978 | locus YBR279W, strain paf1, stronger effect = lower value 0.981 | locus YCL011C, strain gbp2, stronger effect = lower value 0.967 | locus YCL016C, strain dcc1, stronger effect = lower value 0.981 | locus YCL061C, strain MRC1, stronger effect = lower value 0.983 | locus YCL069W, strain vba3, stronger effect = lower value 0.981 | locus YCR088W, strain abp1, stronger effect = lower value 0.983 | locus YDL005C, strain med2, stronger effect = lower value 0.974 | locus YDL040C, strain nat1, stronger effect = lower value 0.974 | locus YDR001C, strain nth1, stronger effect = lower value 0.994 | locus YDR069C, strain doa4, stronger effect = lower value 0.958 | locus YDR137W, strain rgp1, stronger effect = lower value 0.979 | locus YDR159W, strain sac3, stronger effect = lower value 0.978 | locus YDR195W, strain ref2 1.06 | locus YDR297W, strain sur2, stronger effect = lower value 0.984 | locus YDR334W, strain swr1, stronger effect = lower value 0.976 | locus YDR335W, strain msn5, stronger effect = lower value 1 | locus YEL003W, strain gim4, stronger effect = lower value 0.969 | locus YEL037C, strain rad23, stronger effect = lower value 0.989 | locus YEL061C, strain CIN8 (second series), stronger effect = lower value 0.978 | locus YER015W, strain faa2, stronger effect = lower value 0.982 | locus YER016W, strain bim1, stronger effect = lower value 0.978 | locus YER111C, strain swi4, stronger effect = lower value 0.958 | locus YFR010W, strain ubp6, stronger effect = lower value 0.969 | locus YGL167C, strain pmr1, stronger effect = lower value 0.972 | locus YGL173C, strain kem1, stronger effect = lower value 0.96 | locus YGL227W, strain vid30, stronger effect = lower value 0.962 | locus YGL240W, strain doc1, stronger effect = lower value 0.972 | locus YGL253W, strain hxk2, stronger effect = lower value 0.998 | locus YHR027C, strain rpn1, stronger effect = lower value 0.984 | locus YHR079C, strain IRE1, stronger effect = lower value 0.983 | locus YHR142W, strain chs7, stronger effect = lower value 0.975 | locus YJL092W, strain hpr5, stronger effect = lower value 0.994 | locus YJL095W, strain BCK1 (second series), stronger effect = lower value 0.969 | locus YJL115W, strain asf1, stronger effect = lower value 0.99 | locus YJL129C, strain trk1, stronger effect = lower value 0.91 | locus YJL154C, strain vps35, stronger effect = lower value 0.997 | locus YJL164C, strain tpk1, stronger effect = lower value 0.952 | locus YJL166W, strain qcr8, stronger effect = lower value 0.942 | locus YJL187C, strain SWE1, stronger effect = lower value 0.98
